“And” between values parts separate entries of the source, which are not always exact repeats. Equal values may be shown once. Results filed as inconclusive are left out. A call without a number means that no potency is given here. The source made the active and inactive calls. Calls come from the whole dose curve; as a rule, active = well fitted cell-killing curve with a large enough effect in the repeat runs; inconclusive = weak or mixed curves; inactive = flat fitted curve, though single readings scatter.
Potency is the fitted concentration of half-maximal effect.

A short description of this assay: qHTS RealTime-Glo MT Cell Viability Assay in HepG2 cells - 24 hour (AID 1224867). Note: nearly all actives have a fitted effect of over 50% in size. The note with it: RealTime-Glo luminescence; series mostly up to 76.8 µM. The text has this: U.S. Tox21 Program National Center for Advancing Translational Sciences [NCATS] NIH Chemical Genomics Center [NCGC] U.S. Environmental Protection Agency [EPA] National Institutes of Environmental Health Sciences [NIEHS] National Toxicology Program [NTP] U.S. Food and Drug Administration [FDA] Tox21 Assay Overview: Measure of cell viability is critical in the cell-base assay. Analysis of cell viability is necessary for the characterization of cell responses to cytotoxic drugs and environmental stress. A RealTime-Glo MT Cell Viability Assay to monitor cell viability in real time of continues cell culture during 40 hours of compound treatment was used to screen Tox21 10K library compounds in HepG2 cells. The RealTime-Glo MT Cell Viability Assay is a nonlytic, homogeneous, bioluminescent method to measure cell viability in real time using a simple, plate-based method. The assay involves adding NanoLuc luciferase and a cell-permeant prosubstrate to cells in culture. Viable cells reduce the proprietary prosubstrate to generate a substrate for NanoLuc luciferase. This substrate diffuses from cells into the surrounding culture medium, where it is rapidly used by the NanoLuc Enzyme to produce a luminescent signal. The signal correlates with the number of viable cells, making the assay well suited for cytotoxicity studies.
Tox21 Assay Protocol Summary: The mixture of HepG2 cell suspension and reagents were dispensed at 600cells/6 ul/well in 1536-well tissue culture treated black solid bottom plates using a Multidrop dispenser. After the assay plates were incubated at a 37 C/5% CO2 incubator for 5 hours, 23 nL of compounds dissolved in DMSO, positive and negative controls was transferred to the assay plate by a pintool work station. The plates were incubated at 37 C for 40 hours. The luminescence intensity were measured at 0h, 8h, 16h, 24h, 32h and 40h time points using ViewLux plate reader during compound treatment.
A general note: qHTS replaces the single test concentration by a dilution series.
On to `CC(C)[C@@H](C(=O)O[C@@H](C#N)c1cccc(Oc2ccccc2)c1)c1ccc(Cl)cc1`, for which the Potency result was “inactive”.

Regarding `CN1CC[C@]23c4c5ccc(O)c4O[C@H]2[C@@H](O)CC[C@H]3[C@H]1C5`, the Potency result was “inactive”. The result for `Cc1ccc2c(C)cccc2c1` reads “inactive”; that for `COc1cc(CC(C)N)c(OC)cc1Br` (stereo not given), “inactive”; that for `Cc1ccc(N)c(C)c1`, “inactive”.

In the case of `O=C(N/N=C/c1ccc([N+](=O)[O-])o1)c1cc([N+](=O)[O-])cc([N+](=O)[O-])c1O`, the Potency result is “inactive”. The result for `CC(C)(C#N)C(C)(C)C#N` reads “inactive”; that for `CC(Oc1cc(Cl)c(Cl)cc1Cl)C(=O)O` (stereo not given), “inactive”; that for `CCCCCCCCCCCC[N+](C)(C)CCOc1ccccc1`, 21.9 µM (active) and 9.52 µM (active).

Consider `C=CCSSCC=C`, for which the Potency result is “inactive”. The result for `C[N+](C)(C)CCOC(=O)C(O)(c1ccccc1)c1ccccc1` reads “inactive”; that for `c1ccc2c(c1)sc1ccccc12`, “inactive”; that for `CCCSP(=S)(OCC)Oc1ccc(SC)cc1` (stereo not given), “inactive”. The result for `CCOC(=O)c1cncn1C(C)c1ccccc1` (stereo not given) reads “inactive”; that for `CC(C)CCON=O`, “inactive”; that for `N#CC(C#N)=Cc1ccc(O)c(O)c1`, “inactive”. Under `FC(F)OC(F)(F)C(F)Cl` (stereo not given) stands “inactive”.

For `O=C(O)C(Cl)(Cl)Br`, the Potency entry is “inactive”.

In the case of `CC(O)CN1CCN(CC(=O)[O-])CCN(CC(=O)[O-])CCN(CC(=O)[O-])CC1.[Gd+3]` (stereo not given), the Potency result is “inactive”. With `Cc1nc2ccccc2c(=O)n1-c1ccccc1Cl`, the Potency result is “inactive”. As to `O=C(O)c1ccc(=O)[nH]c1`, the Potency result was “inactive”. Under `Nc1ccccc1C(=O)OCC(O)CO` (stereo not given) stands “inactive”; under `CCCC1CCCCN1` (stereo not given), “inactive”; under `COC(=O)C1(O)c2ccccc2-c2ccccc21`, “inactive”. Regarding `C[C@@H]1C[C@@H]([C@H](O)CC2CC(=O)NC(=O)C2)C(=O)[C@@H](C)C1`, the Potency entry was “inactive”. Regarding `CN1CC[C@]23c4c5ccc(O)c4O[C@H]2[C@@H](O)C=C[C@H]3[C@H]1C5`, the Potency result is “inactive”.

For `COC(=O)Cc1ccccc1`, the Potency entry was “inactive”. The result for `C=CCc1ccccc1O` reads “inactive”. The result for `Cc1nnc(-c2ccccc2)c(=O)n1N` reads “inactive”; that for `CC(=O)OC(c1ccccc1)C(Cl)(Cl)Cl` (stereo not given), “inactive”; that for `CCOP(=O)(O)C(N)=O`, “inactive”. Under `CN[C@@H](C)[C@H](O)c1ccccc1` stands “inactive”; under `CCC(C)Cl` (stereo not given), “inactive”. Regarding `CC(C)(C)c1ccc(CCOc2ncnc3ccccc23)cc1`, the Potency entry was “inactive”. As to `CCCCC1C(=O)NC(=O)N(C2CCCCC2)C1=O` (stereo not given), the Potency result was “inactive”. Under `O=[N+]([O-])O[C@H]1CO[C@H]2[C@@H]1OC[C@H]2O[N+](=O)[O-]` stands “inactive”; under `Nc1ccc2c(c1)Cc1ccccc1-2`, “inactive”; under `CCOP(=S)(OCC)Oc1ccc(S(C)=O)cc1` (stereo not given), “inactive”. Under `O=C1c2ccccc2C(=O)N1SC(Cl)(Cl)Cl` stands 34.2 µM (active) and 13.8 µM (active); under `CC(C)c1ccc(NC(=O)N(C)C)cc1`, “inactive”.

The values above are taken from PubChem BioAssay (Tox21).
